Screens: PubChem, several laboratories
3CLpro inhibitor – SARS-CoV 3CLpro protease inhibitors, primary screen, biochemical, quenched FRET; recombinant SARS-CoV 3CLpro, quenched FRET peptide cleavage; inhibition, % at 6 µM; 290,000 tested, 0.14% active; AID 1706, 2009; in the data active = inhibition above about 12%
BJeLR viability – MLPCN primary cell-based screen for lethality selective to Ras in HRASV12 cells. BJeLR (HRASV12) viability, CellTiter-Glo ATP luminescence, 48 h. inhibition, % (concentration not given with the values). 300,000 tested, 0.17% active. AID 1554, 2009; in the data active = inhibition above about 50%
PriA SSB inh – inhibitors of Klebsiella pneumoniae PriA binding to SSB C-terminal tail, primary screen, biochemical, AlphaScreen. AID 1272365, 2023. inhibition, % at 33 µM. PriA–SSB C-terminal tail interaction (Klebsiella pneumoniae). AlphaScreen SSBct-PriA binding, biotinylated peptide. 430,000 tested, 0.6% active; in the data active = inhibition mostly above about 37%, no sharp cut-off; inactive = mostly below about 20%
Hits are given with their value; - = inactive; . = no result given. Hits are enriched below; roughly 0.78% of the tested compounds scored in any of these assays.

SMILES	3CLpro inhibitor	BJeLR viability	PriA SSB inh
Cc1cccc(CC(=O)NCC(O)Cc2ccccc2)c1 (stereo unspecified)	.	.	21.0
Cn1nc2c(c1NC(=O)c1sc3ccccc3c1Cl)CCC2	.	.	-
O=C1c2ccccc2C(=O)c2c1ccc(C(=O)N1CCCCC1)c2NCCO	-	-	-
COc1ccc(C2(CNC(=O)C3CC(=O)N(c4cccc(Br)c4)C3)CCOCC2)cc1 (stereo unspecified)	.	.	-
COc1ccc(NC(=S)Nc2ccc(N)c([N+](=O)[O-])c2)cc1	-	-	39
CCC(C)NC(=O)Nc1ccc(Br)cc1 (stereo unspecified)	-	-	-
Cc1cc(C(=O)CCl)c(C)n1CCc1ccc(F)cc1	-	-	-
Cc1ccc(S(=O)(=O)Nc2cc(Cl)c(O)c3ncccc23)cc1	-	-	45
O=C(Nc1ccc(-c2ccc3nnc(-c4ccccn4)n3n2)cc1)c1ccc(Cl)nc1	.	.	-
C/C(CC(C)C)=N/Nc1ccc([N+](=O)[O-])cc1[N+](=O)[O-]	-	-	.
Cc1cc(N2CCCC2)nc(Nc2ccc(NS(=O)(=O)c3ccc(I)cc3)cc2)n1	.	.	44
O=C(NCCCN1CCN(c2ccccc2F)CC1)Nc1ccccc1[N+](=O)[O-]	-	-	-
COc1ccc(-c2noc(-c3c(SC)nn(CC(=O)Nc4ccc(C(C)C)cc4)c3N)n2)cc1	.	.	-
CN=c1scc(-c2ccc(OC)cc2)n1/N=C(\C)c1cccnc1	-	.	.
O=[N+]([O-])c1cc2cccnc2c2ncccc12	-	-	48.4
CSc1ccc(CNC(=O)c2ccc(-n3nc(C)cc3C)nc2)cc1	.	.	-
Clc1ccccc1[C@H]1NCCS1	.	.	-
S=C(Nc1ccc2nccnc2c1)N1CCOCC1	-	-	71
CC(C)Oc1ccc(C(=O)N2CCN(Cc3nc(-c4cccs4)cs3)CC2)cc1	.	.	-
c1coc(Cn2c(SCc3nc4ccccc4[nH]3)nnc2-c2cnccn2)c1	-	-	-
Cc1nn(C2CCS(=O)(=O)C2)c2nc(-c3cccs3)cc(C(=O)NCc3cccnc3)c12 (stereo unspecified)	.	.	-
CS(=O)(=O)c1ccc(CC(=O)Nc2cccc3ccccc23)cc1	.	.	-
CCN(CC)S(=O)(=O)c1ccc(NC(=O)c2ccc(N3C(=O)CCC3=O)cc2)cc1	.	.	-
Cc1cc(OCc2ccccc2)ccc1C(O)=C1C(=O)C(=O)N(Cc2cccnc2)C1c1ccncc1 (stereo unspecified)	.	.	-
O=c1/c(=C/c2ccc(F)cc2F)sc2nc3ccccc3n12	.	.	40
SMILES	3CLpro inhibitor	BJeLR viability	PriA SSB inh
Cc1nn(-c2ccccc2)cc1C1CC(c2ccc3c(c2)OCO3)=NN1S(C)(=O)=O (stereo unspecified)	.	.	-
CCCN1CCCc2cc(CCNS(=O)(=O)c3cc(C)ccc3OCC)ccc21	.	.	71
O=C1c2cccc3cccc(c23)C(=O)N1CC1CCN(CC(O)COc2ccc3ccccc3c2)CC1 (stereo unspecified)	.	-	45
CCn1c(SCC(=O)Nc2ccc3c(c2)OCCO3)nnc1-c1ccccn1	-	-	-
O=[N+]([O-])c1ccc(Cl)c2ncccc12	.	.	-
c1ccc(Nc2ccc(Nc3ccccc3)cc2)cc1	.	.	-
O=C(N/N=C\c1c(O)ccc2ccccc12)c1ccc(S(=O)(=O)N2CCCCC2)cc1	-	76.9	.
CC[n+]1c(/C=C/Nc2ccccc2)sc2ccccc21	-	-	-
O=C(Cc1ccccc1)Nc1ccc(-c2ccc3nnc(-c4ccccn4)n3n2)cc1	.	.	95
COc1ccc(-n2c(Cc3cccn3C)nnc2SCC(=O)Nc2ccc3c(c2)OCO3)cc1	-	-	-
O=C(C1CCN(c2ccc(-c3ccccc3)nn2)CC1)N1CCN(c2ccccc2F)CC1	.	.	-
Nn1c(SC/C=C/c2ccccc2)nnc1-c1cccnc1	-	-	-
O=C(/C=C/c1ccccc1Cl)Nc1nnc(C2CCCO2)o1 (stereo unspecified)	.	.	-
CCOC(=O)c1sc(NCc2ccco2)c(-c2nc3ccccc3s2)c1N	-	-	-
O=C(NN=Cc1coc2ccccc2c1=O)c1cccc([N+](=O)[O-])c1	.	.	-
O=S(=O)(c1cccs1)N1CC(Oc2nccs2)C1	.	.	-
CC(=O)N1CCc2c(sc(NC(=O)Cc3ccccc3)c2C(N)=O)C1	-	-	115
O=C(Cc1ccc(F)cc1F)Nc1cnn(C[C@H]2COc3ccccc3O2)c1	.	.	-
O=C(NCCOc1ccc2nnc(-c3ccccc3Cl)n2n1)c1ccc(F)c(F)c1	.	.	-
O=S1(=O)C=C(Sc2nc3ccccc3s2)c2ccccc21	-	56	-
Cn1cccc1Cc1nnc(SCC(=O)Nc2ccc3c(c2)OCO3)n1-c1ccc(Cl)cc1	.	.	87.2
Cc1ccccc1Nc1ccc([N+](=O)[O-])c2nonc12	.	.	-
O=S(=O)(NCC1(O)CCc2ccccc2C1)C1CC1 (stereo unspecified)	.	.	-
O=c1[nH]c(=O)n(-c2cccc(F)c2)c(O)c1C=C1C=Nc2ccccc21	.	.	-
CCOc1cc(C(C(=O)NCC2CCCO2)N(C(=O)Cn2nnc3ccccc32)c2ccc(C(C)=O)cc2)ccc1O (stereo unspecified)	-	-	-
SMILES	3CLpro inhibitor	BJeLR viability	PriA SSB inh
CCN1/C(=C/C=C/c2sc3ccccc3[n+]2CC)Sc2ccccc21	.	69	.
COc1cc2c(c(OC)c1OC)-c1ccc(OC)c(=O)cc1C(NC(C)=O)CC2 (stereo unspecified)	-	-	-
CCn1nc(C(=O)Nc2nc3c(s2)CCc2ccccc2-3)cc1C	.	.	-
c1ccc(Nc2ccc(N3CCNCC3)nn2)nc1	.	.	56
COc1cccc(NC(=O)N2CCC3(CC2)OCCS3)c1OC	.	.	-
CC(C)NC(=O)c1ccc(-c2c(Cl)cccc2Cl)o1	.	.	-
Cc1cccc(CC(=O)NCC(O)c2ccsc2)c1 (stereo unspecified)	.	.	-
COc1ccc(CNC(=O)NCC(C)(OC)c2ccccc2F)cc1OC (stereo unspecified)	.	.	-
O=S(=O)(Cc1noc2ccccc12)N1CCOCC1	.	.	-
Cc1ccc(NC(=O)NNS(=O)(=O)c2ccc(Br)cc2)cc1	-	-	-
